The structures appear in SMILES notation. Screen size: about 310,000 compounds; about 1,000 (0.32%) were called active. The rule behind the calls is not given here. These entries were drawn from the full list. Potency and affinity values are given separately.

A short description of this experiment: PhoP regulon inhibitors, Salmonella typhi PhoP promoter GFP reporter, confirmatory (AID 1850).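 Note: 0% = induced wells with vehicle and 100% = uninduced wells.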 Conditions: fluorescence, 4 h, at 50 µM, active compounds read high.
A word on the inhibition: it is the change of the read-out against control, counted positive when it falls. For the molecule `O=C(O)C[C@H]1c2ccccc2S(=O)(=O)N1c1ccccc1`, the inhibition is -12.5% (inactive).

With `Cc1nn(Cc2noc(C(=O)NCc3ccc(F)cc3)n2)c(C)c1Br`, the inhibition is 5.51% (inactive).

Take `O=C(CCc1nnc(Cc2cccc(C(F)(F)F)c2)o1)NC1CC1`: the inhibition was 2.17% (inactive).

On to `COc1ccc(N(CC(=O)Nc2ccccc2C(=O)NCCc2ccccc2)S(C)(=O)=O)cc1OC`, for which the inhibition was -12.9% (inactive).

For `CC(=O)Nc1ccc(S(=O)(=O)Oc2ccccc2N2C(=O)C3C4CCC(C4)C3C2=O)cc1` (stereo not given), the inhibition was 1.86% (inactive).

For `COc1ccc(N(CC(=O)NC2CC3CCC2C3)S(=O)(=O)c2ccc(C)cc2)cc1` (stereo not given), the inhibition is -6.68% (inactive).

For `CN(C)CCCNc1ccc(-c2n[nH]c(=O)c3ccccc23)cc1[N+](=O)[O-]`, the inhibition was -4.76% (inactive).

With `Cc1ccc2nc(C)c(Cl)c(=O)n2c1`, the inhibition is -9.57% (inactive).

As to `COc1ccc(CCNC(=O)CCCCC(=O)NCCc2ccc(OC)cc2)cc1`, the inhibition is -3.5% (inactive).

Take `O=S(=O)(NC1CCCCCC1)c1cccc2cccnc12`: the inhibition was 5.87% (inactive).

With `COc1ccc(C(=O)O/N=C(/c2ccccc2)c2ccncc2)cc1OC`, the inhibition is -4.7% (inactive).

In the case of `O=c1cc(-c2ccc(O)cc2)oc2cc(O)cc(O)c12`, the inhibition was 1.38% (inactive).

As to `COc1c(O)c(O)c2oc(-c3ccccc3)cc(=O)c2c1OC`, the inhibition is 9.73% (inactive).

Regarding `CCOC(=O)CC1(C)OCC(C[N+]2(C)CCCCC2)O1` (stereo not given), the inhibition was 5.82% (inactive).

`COC(=O)[C@@H]1C[C@@]2(O)[C@H](O)[C@H](O)[C@H](O)C[C@H]2N1Cc1ccc(-c2ccccc2)cc1`: the inhibition is -7.22% (inactive).

For `CC1CCN(CCNC(=O)c2ccc3c(=O)n(Cc4ccc(Cl)cc4)c(=S)[nH]c3c2)CC1`, the inhibition was 4.39% (inactive).

As to `COC(=O)c1ccc2c(=O)n(Cc3ccc(C(=O)NCCCN4CCC(C)CC4)cc3)c(=S)[nH]c2c1`, the inhibition was 2.98% (inactive).

With `COc1ccc(S(=O)(=O)NN(C)c2ncc(C(F)(F)F)cc2Cl)cc1`, the inhibition was 2.03% (inactive).

For `CC(=O)NCCC(=O)NCC1(N(C)Cc2ccccc2)Cc2ccccc2C1`, the inhibition is -1.56% (inactive).

With `c1ccc(-c2cc(N3CCCCC3)nc(-c3ccccc3)n2)cc1`, the inhibition is 5.32% (inactive).

As to `CO[C@@]12[C@H](COC(N)=O)C3=C(C(=O)C(C)=C(N)C3=O)N1C[C@@H]1N[C@@H]12`, the inhibition is 6.71% (inactive).

`O=C(ONC1=NCCCCC1)c1cccc([N+](=O)[O-])c1`: the inhibition is -5.28% (inactive).

In the case of `Cc1ccnc(-n2c(C)nc3ccccc3c2=O)c1`, the inhibition is -16% (inactive).

Consider `O=C(NC1CC2CCCC(C1)N2C(=O)Nc1ccccc1)c1ccccc1` (stereo not given), for which the inhibition is -0.41% (inactive).

For `COc1cc(C)c(CN2CCC(n3nccc3NC(=O)C3CCOC3)CC2)cc1C` (stereo not given), the inhibition is -6.02% (inactive).

In the case of `CC(C)N1CC(C(=O)Nc2ccc(C#N)cc2)CC1=O` (stereo not given), the inhibition is -2.49% (inactive).

On to `Cc1ncc(CC(=O)n2cc(C(=O)c3cc(F)ccc3O)cn2)s1`, for which the inhibition is 23.5% (inactive).

Consider `Cc1cc(Cl)ccc1OCC(=O)n1cc(C(=O)c2cc(Cl)ccc2O)cn1`, for which the inhibition is -8.17% (inactive).

Turning to `O=C(NCCc1ccccc1)c1nccc2ccccc12`, the inhibition was 3.49% (inactive).

With `COCCC(=O)N1CCC(Oc2ccc(C(=O)N3CCC[C@H]3CO)cc2)CC1`, the inhibition is -1.9% (inactive).

For the molecule `CCOC(=O)C1CCCN(C2CCN(Cc3nc(Cc4ccccc4)no3)CC2)C1` (stereo not given), the inhibition was -4.46% (inactive).

As to `CS(=O)(=O)c1ccc(C(=O)NCc2ccccc2F)cc1`, the inhibition is 2.01% (inactive).

With `O=C(O)c1cc(S(=O)(=O)NC(CO)C(O)c2ccc([N+](=O)[O-])cc2)ccc1Br` (stereo not given), the inhibition was 5.04% (inactive).

`CS(=O)(=O)c1ccc(C(=O)NC(Cc2ccccc2)c2ccccc2)cc1` (stereo not given): the inhibition is 2.4% (inactive).

`Cc1ccc(NC(=S)NC(CO)C(O)c2ccc([N+](=O)[O-])cc2)cc1` (stereo not given): the inhibition is 8.81% (inactive).

Take `Cc1ccc(-n2nc(C(=O)NN)c(C)c(C#N)c2=O)cc1Cl`: the inhibition is -0.01% (inactive).

Take `CCOC(=O)N1CCC(NC(=O)c2ccccc2C(=O)O)CC1`: the inhibition is 2.93% (inactive).

For the molecule `CCN(CC)S(=O)(=O)c1ccc(C)c(NC(=O)COc2ccc3c(C)cc(=O)oc3c2)c1`, the inhibition is -6.3% (inactive).

`CCCn1nnc(NC(=O)c2ccc([N+](=O)[O-])cc2Cl)n1`: the inhibition is -8.6% (inactive).

As to `Fc1ccc(-c2nc3ccccn3c2NCc2ccc3c(c2)OCO3)cc1`, the inhibition was -6.33% (inactive).

As to `Cc1ccc(CNC(=O)C(=O)NCCC2=CCCCC2)cc1`, the inhibition is -20.6% (inactive).

In the case of `O=C(NCCC1=CCCCC1)C(=O)NCc1ccccc1`, the inhibition was -1.97% (inactive).

With `Clc1ccc(CNCCC2=CCCCC2)cc1`, the inhibition was -4.93% (inactive).

In the case of `Cc1ccc(NC(=S)NCCC2=CCCCC2)cc1`, the inhibition was -0.73% (inactive).

Take `CC(C)[C@H](NC(=O)c1ccccc1Cl)C(=O)OCc1cc([N+](=O)[O-])cc2c1OCOC2`: the inhibition is -4.37% (inactive).

For `O=C(O)CCC(=O)Nc1nc2nccc(-c3ccccc3)n2n1`, the inhibition was -7.87% (inactive).

On to `CCOc1cc(/C=C2/C(=N)N3N=C(C)SC3=NC2=O)ccc1OS(=O)(=O)c1ccc(C)cc1`, for which the inhibition was 18.2% (inactive).

`O=C(Nc1cc2c3c(c1)CC(=O)N3CCC2)c1ccc(Br)o1`: the inhibition is 2.71% (inactive).

As to `CCNC(=S)NNC(=O)c1cc(-c2cccc(OCC)c2)nc2ccccc12`, the inhibition is 10.8% (inactive).

With `O=C(CCc1ccccc1)NNC(=O)c1ccccc1Br`, the inhibition was -5.24% (inactive).

In the case of `CCNc1ccc(C2(O)C(=O)c3ccccc3C2=O)cc1`, the inhibition was -8.28% (inactive).

As for `O=[N+]([O-])c1ccc(Cl)c2cccnc12`, the inhibition was -13% (inactive).

`Clc1cc2cccnc2c2ccccc12`: the inhibition was -17.8% (inactive).

Take `Cc1ccc([N+](=O)[O-])c2cccnc12`: the inhibition was -3.26% (inactive).

As to `O=[N+]([O-])c1ccc(O)c2cccnc12`, the inhibition is 2.39% (inactive).

Take `O=[N+]([O-])c1cc2cccnc2c2ncccc12`: the inhibition is -13.3% (inactive).

For the molecule `Oc1ccc(F)c2cccnc12`, the inhibition was 8.36% (inactive).

Regarding `Oc1c(I)cc(I)c2cccnc12`, the inhibition is 8.57% (inactive).

In the case of `O=[N+]([O-])c1cccc2c(Cl)ccnc12`, the inhibition was 5.29% (inactive).

For the molecule `Cc1oc2cc3oc(=O)c(CC(=O)NCC(=O)N[C@@H](C(=O)O)c4ccccc4)c(C)c3cc2c1C`, the inhibition is 3.13% (inactive).

These data come from PubChem BioAssay AID1850 (Southern Research Specialized Biocontainment Screening …, 2009).
